Compound activity (PubChem)
TbREL1 primary: TbREL1 inhibition, primary screen | actives 0.49% (n = 89,000) | TbREL1 RNA ligation, FRET fluorescence | AID 1117264 | inhibition, % at 9.66 µM | P86926;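 active means inhibition above the mean inhibition across all screened compounds plus 3 SD, cut at about 11% in these data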;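 further: 0% = plate median of test wells and 100% = NSC42067 control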
Target sequence (P86926 whole entry, looked up): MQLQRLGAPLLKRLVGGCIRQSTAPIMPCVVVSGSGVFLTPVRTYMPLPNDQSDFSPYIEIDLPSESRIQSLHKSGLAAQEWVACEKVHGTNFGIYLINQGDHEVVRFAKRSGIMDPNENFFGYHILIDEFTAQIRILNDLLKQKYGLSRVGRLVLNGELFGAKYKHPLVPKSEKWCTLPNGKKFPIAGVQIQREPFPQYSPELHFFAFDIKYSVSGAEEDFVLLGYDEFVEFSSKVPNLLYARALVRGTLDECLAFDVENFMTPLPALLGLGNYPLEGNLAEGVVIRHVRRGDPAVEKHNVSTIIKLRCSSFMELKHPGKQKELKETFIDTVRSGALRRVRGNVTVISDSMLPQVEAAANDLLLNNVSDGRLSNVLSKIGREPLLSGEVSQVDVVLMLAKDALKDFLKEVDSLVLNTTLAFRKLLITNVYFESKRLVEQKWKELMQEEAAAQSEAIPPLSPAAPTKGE
* hit, by the source's call. This is one part of a sample in which hits are shown more often than they occur.

SMILES	TbREL1 primary
Cc1ccc(OCc2nnc(SCC(=O)Nc3ccccc3-c3ccccc3)n2Cc2ccco2)cc1	-1
O=C(O)CCCN1C(=O)/C(=C\c2ccc(-c3nc4ccccc4s3)o2)SC1=S	11
O=C(Nc1nccs1)c1cnccn1	7
COc1cc(/C=N/NC(=O)c2cccs2)ccc1OCc1ccccc1	0
CC(=O)N1CCN(c2ccc(C(N)=O)cc2[N+](=O)[O-])CC1	6
COC[C@@H]1CCCN1c1cccc2c1S(=O)(=O)N(C1CC1)CCCO2	-1
Nc1ccc(Oc2ccc3c(c2)OCO3)cc1	-3
CCOc1ccc(NC(=O)CSC2=NN3CCCC(=O)N=C3S2)cc1	-3
CCOC(=O)Cc1nnc(NC(=O)COc2ccc(C)cc2)s1	0
O=C(CN1C(=O)c2ccccc2C1=O)Nc1cc([N+](=O)[O-])ccc1O	0
Cc1c(NC(=O)CN2CC(C)OC(C)C2)c(=O)n(-c2ccccc2)n1C (stereo not given)	13*
Cc1ccnc(SCc2cc(=O)c(OC(=O)c3ccc(C)c([N+](=O)[O-])c3)co2)n1	6
COCCCNCCCCOc1ccc(C)cc1[N+](=O)[O-]	3
CC(C)CNS(=O)(=O)/C=C/c1ccccc1CCNC(=O)OC(C)(C)C	5
CN1C(=O)[C@@](O)(c2cccn2C)c2cc(Cl)ccc21	2
COCCN(C(=O)COC(=O)c1cc2c(s1)CCC2)c1c(N)n(Cc2ccccc2)c(=O)[nH]c1=O	27*
Cc1ccc(SCCC(=O)Nc2c(C)n(C)n(-c3ccccc3)c2=O)cc1	-1
O=c1c(OC2OC(CO)C(O)C(O)C2O)c(-c2ccc(O)c(O)c2)oc2cc(O)cc(O)c12 (stereo not given)	92*
Cc1nn(-c2ccccc2)c(C)c1/C=N\NC(=O)CSc1nc2ccccc2n1Cc1ccc(Cl)cc1	1
COC(=O)c1cc(S(=O)(=O)N2CCN(c3cccc(C(F)(F)F)c3)CC2)cn1C	6
Cc1ccc(S(=O)(=O)N2CCN(CC(=O)NC(C)c3ccccc3)CC2)cc1 (stereo not given)	2
CCOc1ccc(NC(=O)CN2CCCN(c3ccc(OC)cc3)CC2)cc1	-6
COC(=O)[C@H](Cc1ccccc1)NP(=O)(OC)[C@@H](C)NC(=O)OCc1ccccc1 (stereo not given in full)	-2
O=C1CCC[C@H]2C[C@H](NCCc3ccncc3)CC[C@]23CCCN13	5
CCOC(=O)C(C)n1cnc2c(oc3ccccc32)c1=O (stereo not given)	17*
SMILES	TbREL1 primary
COC(=O)C1=C(C)N(CC(C)C)C(=S)NC1c1cccc(F)c1 (stereo not given)	-5
CN1CCCCC(NC(=O)CCl)C1=O (stereo not given)	4
CC(=O)Nc1ccccc1NC(=O)COc1cccc2ccccc12	0
O=C(CSc1nnc(Cn2c(=O)sc3ccccc32)n1-c1ccccc1)N1CCCC1	1
Cn1cccc1C(=O)N1CCN(S(=O)(=O)c2ccc(Br)s2)CC1	-3
CCCOc1ccc(F)cc1-c1cc(C(=O)Nc2ccc(OC)c(OC)c2)[nH]n1	16*
C=CCc1ccc(OCCCOc2ccc(C)cc2OC)c(OC)c1	1
CCN(C(=O)C1CCN(c2ncccn2)CC1)c1ccccc1	-2
O=C(Cc1ccccc1F)N1CCC(n2nnc3ncccc32)CC1	3
CCn1c2ccccc2c2cc(C=NNC(=O)c3ccoc3C)ccc21	4
O=C1CC(N2CCOCC2)=NC(=O)N1c1ccc(Br)cc1	0
CCCn1c(C)c(CC(=O)Nc2ccc(N(C)c3ccccn3)cc2)c2ccccc21	-1
Cc1ccccc1CN1CCCCC(NC(=O)c2ccccc2C(F)(F)F)C1=O (stereo not given)	-2
Cc1ccccc1CNC(=O)C1CCCN(c2ncccn2)C1 (stereo not given)	-3
CCCCNc1c(-c2ccc(SC3CCCCC3)c(OC)c2)nc2ccc(Cl)cn12	25*
CCOc1cc(/C=N/Nc2nc(N3CCCC3)nc(N3CCCC3)n2)ccc1O	-6
Nc1cc(S(=O)(=O)c2ccc(O)c(N)c2)ccc1O	-2
CCCC1CCC2(CC1)CCC2OC(=O)Nc1ccc(C)cc1 (stereo not given)	-1
CC(C)C[C@@H]1CN=C(N)N1C[C@@H]1CCCN1C[C@@H](C(C)C)N1C[C@@H](Cc2ccccc2)N(CCCC2CCCC2)C1=N	13*
C=CCc1ccc(OCCOCCOc2ccccc2[N+](=O)[O-])c(OC)c1	-1
Cc1ccc(-c2cc(-c3nnc(SCC(=O)Nc4nccs4)n3N)[nH]n2)cc1	1
O=c1c(O[C@H]2O[C@@H](CO)[C@H](O)[C@@H](O)[C@@H]2O)c(-c2ccc(O)cc2)oc2cc(O)cc(O)c12	3
N#CC1CCN(c2nc(-c3ccc(Br)cc3)cs2)CC1	5
Cc1onc(-c2ccccc2Cl)c1C(=O)N1CCCCC1	-6
CCn1c2ccccc2c2cc(NC(=O)COC(=O)c3ccccc3F)ccc21	4
SMILES	TbREL1 primary
COc1cc2c(cc1NC(=O)CSc1nnc(-c3cccc(Cl)c3)n1Cc1ccco1)oc1ccccc12	8
COC(=O)c1cccc(Cn2ccc3ccc(-c4ccc5ccn(C(=O)C6CCC6)c5c4)cc32)c1	-2
Cc1onc(-c2ccccc2)c1C(=O)NC(C)C	-1
O=Cc1cn(-c2ccccc2)nc1-c1cc2ccccc2oc1=O	6
CC(=O)c1ccc(N2CCN(S(=O)(=O)c3ccc4c(c3)C(Cl)(Cl)C(=O)N4)CC2)cc1	11*
CCCCCCCCCn1cc(C(C)=O)c(=O)[nH]c1=O	19*
O=[N+]([O-])c1cc(C=NN2CCN(Cc3ccccc3Cl)CC2)ccc1Cl	0
Cc1ccccc1C1CCC2(CCC(=O)N2CC[C@@H](O)c2ccccc2)CC1 (stereo not given in full)	3
O=C(c1ccc(Br)o1)N1CCN(Cc2ccc3c(c2)OCO3)CC1	27*
O=c1cc(N2CCN(c3ccnc4cc(Cl)ccc34)CC2)[nH]c(=O)n1C1CCCCC1	-1
CCCCNC(=O)O[C@H]1CC[C@@]23CCCN2C(=O)CCC[C@H]3[C@H]1CCC	3
Nc1cc2c([N+](=O)[O-])cccc2o1	-3
O=C(C1CCCN1S(=O)(=O)c1ccc(Br)s1)N1CCc2ccccc2C1 (stereo not given)	0
Cc1ccccc1CN1CCCCC(NC(=O)c2ccc(COc3ccccc3)cc2)C1=O (stereo not given)	0
Nc1nc(Nc2cccc(Cl)c2)nc(NCc2ccco2)c1[N+](=O)[O-]	11*
O=S(=O)(c1cccs1)N1CCN(c2cccc(Cl)c2)CC1	3
O=S(=O)(O)c1cc(O)c2cc(Nc3ccccc3)ccc2c1	14*
COc1ccc(CNC(=O)CSc2nc3c([nH]2)c(=O)n(C)c(=O)n3C)cc1	1
O=C(CSc1nnc(Cn2c(=O)sc3ccccc32)n1-c1ccccc1)N1CCCCCC1	12*
